# The supplement of paper PMC8728848
# The sample as a whole holds a higher share of the strongest signals than the screen did.
# B1: Blon2355mut (Bifidobacterium longum) (protein)
# chain: MVQEPTLEWHVIPEPTNVEPLVGTCSLPLSGTVVEQRGADDAEAVFARQLVDDIKRVCGGRWQVASGEVQREVTLRTSPSLDDWSYVLEVSPDGVVITGSGFEGVRDGVQTLRQIIRQIGLTIPCMVIRDRPAFSTRGYYLDVTRGRVPSMAWLKSWVDRLCFYKYNQFQLYIEHTFQFNGLSEVWRGADPLTSSDILELDSYCAARGIELVPSVSTFGHHYTALRTRQLRDLGEFPEDADRPFSLIERMTHHTLNITDERSYEFSTSLIDELMPLFRSRKFNICANETFDLGKGRSKQESAKRGVGAMYADFVERLCRHVDDRGHDVMVWADVALEHPEIIDTLPKNITWLNWQYEPNVDDGTTAALADAGATQMVCPAVWCWNALIPRIDDAWNNITRMARHGRAHDVSGMLVTDWGDFGHVNDPRMSVPGMIFGAQQSWNPDAELSEVDMLSRISTIEYGDHTGSVVGALRGASAKGGFSWSDLVTYLELDDGRGGCNTEIVRVMGCLEAYRNDLPQSGQARLADARVSMLRTLRDSILAGRELNGKLDDAAKDITQLLRVAGDPSSAAVWSLAIDGQRLLNRVGLALLAAHGVVRQDEAGIDAAKLADELECWTEQYSRLWHEVSRQSELARIQHVVWRAADVLRSI
# Columns and labels:
# Assay in all cases: glycan array binding signal (z-score within array); higher = stronger binding
# Details in all cases: glycan notation: IUPAC condensed, linker removed
# [1] = target: Fuc(a1-2)Gal(b1-3)GalNAc(b1-3)Gal
# Summary of the method: (§1)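 Negative Z-scores can be read as non-binding. The Z-score is calculated within each array and then averaged across arrays of one protein sequence at different concentrations or buffers and across linkers. Arrays, 3228 in all, were curated from the Consortium for Functional Glycomics database and kept only where the protein sequence was available.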
# [2] = target: Fuc(a1-2)Gal(b1-3)GlcNAc(b1-2)Man(a1-3)[Fuc(a1-2)Gal(b1-3)GlcNAc(b1-2)Man(a1-6)]Man(b1-4)GlcNAc(b1-4)GlcNAc
# Summary of the method: as §1
# [3] = target: Fuc(a1-2)Gal(b1-4)GlcNAc(b1-3)[Fuc(a1-2)Gal(b1-4)GlcNAc(b1-6)]GalNAc
# Summary of the method: as §1
# [4] = target: Fuc(a1-2)Gal3S(b1-4)GlcNAc
# Summary of the method: as §1
# [5] = target: Fuc(a1-2)[Gal(a1-3)]Gal(b1-4)Glc
# Summary of the method: as §1
# [6] = target: Fuc(a1-2)[Gal(a1-3)]Gal(b1-4)GlcNAc(b1-2)Man(a1-3)[Fuc(a1-2)[Gal(a1-3)]Gal(b1-4)GlcNAc(b1-2)Man(a1-6)]Man(b1-4)GlcNAc(b1-4)GlcNAc
# Summary of the method: as §1
# [7] = target: Fuc(a1-3)[Gal(b1-4)]GlcNAc(b1-4)Gal(b1-4)[Fuc(a1-3)]GlcNAc(b1-4)Gal(b1-4)[Fuc(a1-3)]GlcNAc
# Summary of the method: as §1
# [8] = target: Fuc(a1-3)[Gal3S(b1-4)]GlcNAc6S
# Summary of the method: as §1
# [9] = target: Fuc(a1-3)[GalNAc(b1-4)]GlcNAc
# Summary of the method: as §1
# [10] = target: Gal(a1-3)Fuc(a1-2)Gal(b1-4)GlcNAc(b1-3)[Gal(a1-3)Fuc(a1-2)Gal(b1-4)GlcNAc(b1-6)]GalNAc
# Summary of the method: as §1
# [11] = target: Gal(a1-3)[Gal(a1-4)]Gal(b1-4)GlcNAc
# Summary of the method: as §1
# [12] = target: Gal(b1-3)GalNAc(a1-3)[Fuc(a1-2)]Gal(b1-4)Glc
# Summary of the method: as §1
# [13] = target: Gal(b1-3)[Fuc(a1-4)]GlcNAc(b1-3)Gal(b1-3)[Fuc(a1-4)]GlcNAc
# Summary of the method: as §1
# [14] = target: Gal(b1-4)GalNAc(b1-3)[Fuc(a1-2)]Gal(b1-4)GlcNAc
# Summary of the method: as §1
# [15] = target: Gal(b1-4)GlcNAc(b1-2)Man(a1-3)[Gal(b1-4)GlcNAc(b1-2)Man(a1-6)]Man(b1-4)GlcNAc(b1-4)GlcNAc
# Summary of the method: as §1
# [16] = target: Gal(b1-4)GlcNAc(b1-2)Man(a1-3)[Gal(b1-4)GlcNAc(b1-2)Man(a1-6)][GlcNAc(b1-4)]Man(b1-4)GlcNAc(b1-4)[Fuc(a1-6)]GlcNAc
# Summary of the method: as §1
# [17] = target: Gal(b1-4)GlcNAc(b1-2)[Gal(b1-4)GlcNAc(b1-6)]Man(a1-6)[GlcNAc(b1-4)][Gal(b1-4)GlcNAc(b1-2)[Gal(b1-4)GlcNAc(b1-4)]Man(a1-3)]Man(b1-4)GlcNAc(b1-4)[Fuc(a1-6)]GlcNAc
# Summary of the method: as §1
# [18] = target: Gal(b1-4)GlcNAc(b1-3)Gal(b1-3)GlcNAc
# Summary of the method: as §1
# [19] = target: Gal(b1-4)GlcNAc(b1-3)Gal(b1-4)Glc
# Summary of the method: as §1
# Gal3S(b1-4)Glc = target: Gal3S(b1-4)Glc
# Summary of the method: as §1
# [20] = target: Gal3S(b1-4)[Fuc(a1-3)]Glc6S
# Summary of the method: as §1
# Gal4S6S(b1-4)GlcNAc = target: Gal4S6S(b1-4)GlcNAc
# Summary of the method: as §1
# Gal6S(b1-4)Glc6S = target: Gal6S(b1-4)Glc6S
# Summary of the method: as §1
# GalNAc(b1-3)GlcNAc = target: GalNAc(b1-3)GlcNAc
# Summary of the method: as §1
# GalNAc(b1-4)GlcNAc = target: GalNAc(b1-4)GlcNAc
# Summary of the method: as §1
# [21] = target: GalNAc(b1-4)GlcNAc(b1-3)GalNAc(b1-4)GlcNAc
# Summary of the method: as §1
# GalNAc6S(b1-4)GlcNAc = target: GalNAc6S(b1-4)GlcNAc
# Summary of the method: as §1
# [22] = target: Glc(a1-4)Glc(a1-4)Glc(a1-4)Glc
# Summary of the method: as §1
# [23] = target: GlcNAc(a1-4)Gal(b1-4)GlcNAc
# Summary of the method: as §1
# [24] = target: GlcNAc(a1-4)Gal(b1-4)GlcNAc(b1-3)Gal(b1-4)GlcNAc
# Summary of the method: as §1
binder,measurement,setting,value
B1,glycan array binding signal (z-score),[1],4.04
same,glycan array binding signal (z-score),[2],2.69
same,glycan array binding signal (z-score),[3],-0.88
same,glycan array binding signal (z-score),[4],-0.915
same,glycan array binding signal (z-score),[5],-0.428
same,glycan array binding signal (z-score),[6],-0.395
same,glycan array binding signal (z-score),[7],-0.166
same,glycan array binding signal (z-score),[8],0.088
same,glycan array binding signal (z-score),[9],3.72
same,glycan array binding signal (z-score),[10],-1.04
same,glycan array binding signal (z-score),[11],3.31
same,glycan array binding signal (z-score),[12],-1.53
same,glycan array binding signal (z-score),[13],-1.02
same,glycan array binding signal (z-score),[14],0.202
same,glycan array binding signal (z-score),[15],-0.374
same,glycan array binding signal (z-score),[16],-0.951
same,glycan array binding signal (z-score),[17],-0.768
same,glycan array binding signal (z-score),[18],-1.26
same,glycan array binding signal (z-score),[19],1.06
same,glycan array binding signal (z-score),Gal3S(b1-4)Glc,2.74
same,glycan array binding signal (z-score),[20],3.52
same,glycan array binding signal (z-score),Gal4S6S(b1-4)GlcNAc,0.175
same,glycan array binding signal (z-score),Gal6S(b1-4)Glc6S,1.48
same,glycan array binding signal (z-score),GalNAc(b1-3)GlcNAc,0.179
same,glycan array binding signal (z-score),GalNAc(b1-4)GlcNAc,3.04
same,glycan array binding signal (z-score),[21],0.796
same,glycan array binding signal (z-score),GalNAc6S(b1-4)GlcNAc,-0.569
same,glycan array binding signal (z-score),[22],2.06
same,glycan array binding signal (z-score),[23],-0.637
same,glycan array binding signal (z-score),[24],-0.378
